Records with an inconclusive call do not appear. A call without a number means that no potency is given here. Activity calls are given as the source filed them. Unless noted, calls follow the shape of the dose curve; as a rule, active = well fitted curve in the direction sought with a large enough effect in the repeat runs; inconclusive = weak or mixed curves; inactive = no such curve, though single readings can be large; an effect the other way counts as inactive or inconclusive. Residues, ends and D or L forms follow the SMILES beside them.
Columns and labels:
[1] = qHTS assay for small molecule agonists of the p53 signaling pathway (AID 651631; calls by dose curve; also: nearly all actives have a fitted effect of over 15% in size; also: potency is read from the fitted curve at half-maximal effect)
Procedure, shortened: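 Beta-lactamase reporter activity under p53 response elements was quantified in HCT-116 cells by FRET fluorescence, following 16 h incubation with test compounds at 37 °C and 2 h substrate development at room temperature.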

[2] = qHTS assay for small molecules that induce genotoxicity in human embryonic kidney cells expressing luciferase-tagged ATAD5 (AID 651632); also: nearly all actives have a fitted effect of over 15% in size; also: potency is read from the fitted curve at half-maximal effect
Procedure, shortened: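 A rise in luciferase signal from ATAD5-tagged HEK293T cells marks genetic stress. Cells were exposed to compounds for 16 hr at 37C, 5% CO2, then luciferase was quantified after a 30 min room-temperature incubation with Amplite.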

[3] = qHTS assay for small molecule agonists of the p53 signaling pathway - cell viability (AID 651633; calls by dose curve; also: nearly all actives have a fitted effect of over 30% in size; also: potency is read from the fitted curve at half-maximal effect)
Procedure, shortened: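 p53RE-bla cells were treated with compound for 16 hours at 37 C. Cytotoxicity was then measured as CellTiter-Glo luminescence after 30 min at room temperature.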

[4] = qHTS assay for small molecules that induce genotoxicity in human embryonic kidney cells expressing luciferase-tagged ATAD5 - cell viability (AID 651634; calls by dose curve; also: nearly all actives have a fitted effect of over 25% in size; also: potency is read from the fitted curve at half-maximal effect)
Procedure, shortened: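 Cytotoxicity counter-readout: after 15.5 hr compound treatment at 37C, live-cell protease activity in ATAD5-luciferase HEK293T cells measured by CellTiter-Fluor fluorescence, 30 min development at 37C.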

[5] = qHTS assay for small molecule disruptors of the mitochondrial membrane potential (AID 720635); also: potency is read from the fitted curve at half-maximal effect
Procedure, shortened: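 HepG2 cells exposed to compound 1 hr at 37C, then Mito-MPS dye 30 min. Ratio read of aggregate (540/590 nm) versus monomer (490/535 nm) fluorescence.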

[6] = qHTS assay to test for compound auto fluorescence at 590 nm (red) in HepG2 cells (AID 720674)
Procedure, shortened: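 HepG2 cells, 2,000 per well in MEM with 10% FBS, attached overnight at 37 C, then got 23 nL compound or DMSO. After 1 hr at 37 C, 5% CO2, red fluorescence was read at 540/590 nm against Rose Bengal sodium as reference.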

[7] = qHTS assay to test for compound auto fluorescence at 535 nm (green) in HepG2 cells (AID 720675)
[8] = qHTS assay to test for compound auto fluorescence at 460 nm (blue) in HEK293 cells (AID 720678)
Procedure, shortened: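 After cell attachment (4-5 hr, 37C), compounds were pinned onto HEK293 monolayers in 10% dialyzed FBS medium. The blue channel (405/460 nm) was read following overnight culture. Equivalency was calculated against triamterene.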

[9] = qHTS assay to test for compound auto fluorescence at 590 nm (red) in HEK293 cells (AID 720679)
Procedure, shortened: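 Plates of HEK293 cells (10% dialyzed FBS) are treated with 23 nL compound or DMSO vehicle after a 4-5 hr attachment period, incubated overnight at 37C, and read for red fluorescence at 540/590nm.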

[10] = qHTS assay for small molecule disruptors of the mitochondrial membrane potential - cell viability (AID 720634; calls by dose curve;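 also: human HepG2 liver cancer cells; series mostly up to about 83 µM; nearly all actives have a fitted effect of over 20% in size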)
Procedure, shortened: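 Cytotoxicity was quantified from ATP content by CellTiter-Glo luminescence in the same wells as the MMP dye read-out. HepG2 (2,000 cells/well) were plated overnight and exposed to compounds for 1 hr at 37 C.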

Structure (SMILES)	Potency [1]	Potency [2]	Potency [3]	Potency [4]	Potency [5]	outcome [6]	Potency [7]	Potency [8]	outcome [9]	Potency [10]
Cc1cn([C@H]2C[C@H](O)[C@@H](CO)O2)c(=O)[nH]c1=O	inactive	inactive	inactive	inactive	inactive	inactive	inactive	inactive	inactive	–
COc1ccc(/C=C/C(=O)Nc2ccccc2C(=O)O)cc1OC	inactive	1.19 µM (active)	inactive	inactive	–	inactive	inactive	inactive	inactive	–
COC(=O)C[C@](O)(CCCC(C)(C)O)C(=O)O[C@@H]1C(OC)=CC23CCCN2CCc2cc4c(cc2[C@H]13)OCO4 (stereo partly specified)	0.0335 µM (active)	inactive	inactive	–	–	inactive	inactive	inactive	inactive	inactive
CCCCCCCCCC(=O)NO	inactive	inactive	inactive	–	inactive	inactive	inactive	inactive	–	inactive
CCCC(=O)c1cc(O)c(O)cc1O	68.6 µM (active)	inactive	inactive	30.6 µM (active)	5.45 µM (active)	inactive	–	inactive	inactive	–
CC(C)[C@H](NC(=O)[C@H](CC(=O)O)NC(=O)[C@H](CCCCN)NC(=O)[C@@H](N)CCCN=C(N)N)C(=O)N[C@@H](Cc1ccc(O)cc1)C(=O)O (H-RKDVY-OH)	inactive	inactive	inactive	inactive	–	inactive	inactive	inactive	inactive	–
CC(=O)O[C@H]1C[C@@H]2CC[C@@H]3[C@H](CC[C@@]4(C)[C@H]3C[C@H]([N+]3(C)CCCCC3)[C@@H]4OC(C)=O)[C@@]2(C)C[C@@H]1[N+]1(C)CCCCC1	inactive	inactive	inactive	inactive	–	inactive	inactive	–	inactive	–
COc1cc2c(c(OC)c1OC)-c1c(cc3c(c1OC)OCO3)C[C@@H](C)[C@](C)(O)C2	inactive	inactive	inactive	–	inactive	inactive	inactive	inactive	–	inactive
NC(=O)c1cc[n+](CC2=C(C(=O)O)N3C(=O)[C@@H](NC(=O)C(c4ccccc4)S(=O)(=O)[O-])[C@H]3SC2)cc1 (stereo partly specified)	inactive	inactive	inactive	inactive	inactive	inactive	inactive	inactive	inactive	–
O=P(O)(O)CP(=O)(O)O	inactive	inactive	inactive	inactive	inactive	inactive	inactive	inactive	inactive	–
O=C(O)[C@@H]1C[C@H](CP(=O)(O)O)CCN1	inactive	inactive	inactive	inactive	–	inactive	inactive	–	–	–
O=C1CC[C@@H](C(=O)N[C@H]2C[C@@H]2c2ccccc2)N1	inactive	inactive	inactive	inactive	inactive	inactive	inactive	–	inactive	–
CC1CCCC(C)N1NC(=O)c1ccc(Cl)c(S(N)(=O)=O)c1 (stereo unspecified)	inactive	inactive	inactive	–	–	inactive	inactive	inactive	inactive	inactive
CC(C)COC(=O)OCN1C(=O)CN(CCN2CC(=O)N(COC(=O)OCC(C)C)C(=O)C2)CC1=O	3.76 µM (active)	inactive	inactive	–	inactive	inactive	inactive	inactive	inactive	inactive
CC[C@H]1OC(=O)C[C@@H](O)[C@H](C)[C@@H](O[C@@H]2O[C@H](C)[C@@H](O[C@H]3C[C@@](C)(O)[C@@H](O)[C@H](C)O3)[C@H](N(C)C)[C@H]2O)[C@@H](CC=O)C[C@@H](C)C(=O)/C=C/C(C)=C/[C@@H]1CO[C@@H]1O[C@H](C)[C@@H](O)[C@@H](OC)[C@H]1OC	inactive	inactive	inactive	–	inactive	inactive	inactive	inactive	inactive	inactive
CC(C)(C)C(=O)OCC(=O)[C@H]1CC[C@H]2[C@@H]3CCC4=CC(=O)CC[C@]4(C)[C@H]3CC[C@]12C	inactive	inactive	inactive	inactive	inactive	inactive	inactive	inactive	inactive	–
CCCOC(=O)c1ccc(O)cc1	inactive	inactive	inactive	inactive	–	inactive	inactive	inactive	–	–
O=C(O)c1cc(=O)c2c3nc4ccccc4oc-3cc(=O)c2[nH]1	inactive	inactive	inactive	–	–	inactive	inactive	inactive	inactive	inactive
CC[C@@H](C(=O)[C@@H](C)[C@@H](O)[C@H](C)CCc1ccc(C)c(O)c1C(=O)O)[C@H]1O[C@](CC)([C@H]2CC[C@](O)(CC)[C@H](C)O2)C[C@@H]1C	23.7 µM (active)	inactive	26.6 µM (active)	23.7 µM (active)	–	inactive	inactive	inactive	inactive	–

Structure (SMILES)	Potency [1]	Potency [2]	Potency [3]	Potency [4]	Potency [5]	outcome [6]	Potency [7]	Potency [8]	outcome [9]	Potency [10]
CC[C@H]1OC(=O)[C@H](C)C(=O)[C@H](C)[C@@H](O[C@@H]2O[C@H](C)C[C@H](N(C)C)[C@H]2O)[C@](C)(OC)C[C@@H](C)C(=O)[C@H](C)[C@H]2N(CCCCn3cnc(-c4cccnc4)c3)C(=O)O[C@]12C	inactive	inactive	inactive	–	–	inactive	inactive	inactive	inactive	inactive
COC1=C(OC)C(=O)C(C/C=C(\C)CC/C=C(\C)CC/C=C(\C)CC/C=C(\C)CC/C=C(\C)CC/C=C(\C)CC/C=C(\C)CC/C=C(\C)CC/C=C(\C)CCC=C(C)C)=C(C)C1=O	inactive	inactive	inactive	–	inactive	inactive	inactive	inactive	inactive	inactive
CCCCCCCCCCCCCC(=O)OCC(COP(=O)([O-])OCC[N+](C)(C)C)OC(=O)CCCCCCCCCCCCC (stereo unspecified)	inactive	inactive	inactive	inactive	inactive	inactive	inactive	–	inactive	–
Cc1cc(C(=O)NCCc2ccc(S(=O)(=O)NC(=O)NN3CCCCCC3)cc2)no1	inactive	inactive	inactive	–	inactive	inactive	–	inactive	inactive	inactive
CC[C@H]1OC(=O)C[C@@H](O)[C@H](C)[C@@H](O[C@@H]2O[C@H](C)[C@@H](O)[C@H](N(C)C)[C@H]2O)[C@@H](CCN2C[C@H](C)C[C@H](C)C2)C[C@@H](C)C(=O)/C=C/C(C)=C/[C@@H]1CO[C@@H]1O[C@H](C)[C@@H](O)[C@@H](OC)[C@H]1OC	inactive	inactive	inactive	–	inactive	inactive	inactive	inactive	inactive	inactive
NCCCC[C@H](NC(=O)[C@@H]1CCCN1C(=O)[C@@H]1CSSC[C@H](N)C(=O)N[C@@H](Cc2ccc(O)cc2)C(=O)N[C@@H](Cc2ccccc2)C(=O)N[C@@H](CCC(N)=O)C(=O)N[C@@H](CC(N)=O)C(=O)N1)C(=O)NCC(N)=O	inactive	inactive	inactive	–	inactive	inactive	inactive	inactive	inactive	inactive
CCCOC(=O)c1ccccc1O	inactive	inactive	inactive	–	inactive	inactive	inactive	inactive	inactive	inactive
CSCCC(N)C(=O)O (stereo unspecified)	inactive	inactive	inactive	–	inactive	inactive	inactive	inactive	inactive	inactive
NCCO/C=C/[C@H](N)C(=O)O	inactive	inactive	inactive	–	inactive	inactive	inactive	–	inactive	inactive
C[C@H]1O[C@@H](O[C@H]2CC[C@@]3(C)[C@H](CC[C@@H]4[C@@H]3C[C@@H](O)[C@]3(C)[C@@H](C5=CC(=O)OC5)CC[C@]43O)C2)C[C@H](O)[C@@H]1O[C@H]1C[C@H](O)[C@H](O[C@H]2C[C@H](O)[C@H](O[C@@H]3O[C@H](CO)[C@@H](O)[C@H](O)[C@H]3O)[C@@H](C)O2)[C@@H](C)O1	–	inactive	0.168 µM (active)	0.531 µM (active)	1.68 µM (active)	inactive	inactive	inactive	–	inactive
Nc1cc(Cl)c(NC2=NCCN2)c(Cl)c1	inactive	inactive	–	inactive	inactive	inactive	inactive	–	inactive	inactive
O=C(O)Cc1nn(Cc2ccc(Br)cc2F)c(=O)c2ccccc12	inactive	inactive	inactive	–	inactive	inactive	inactive	inactive	inactive	–
CC1(C)C[C@@H]1C(=O)N/C(=C\CCCCSC[C@H](N)C(=O)O)C(=O)O	inactive	–	inactive	inactive	–	inactive	inactive	inactive	inactive	–
CC/C=C\C/C=C\C/C=C\C/C=C\C/C=C\C/C=C\CCC(=O)O	inactive	inactive	–	inactive	inactive	inactive	inactive	inactive	inactive	inactive
CC1(C)S[C@@H]2[C@H](N3C(=O)C(c4ccccc4)NC3(C)C)C(=O)N2[C@H]1C(=O)O (stereo partly specified)	inactive	inactive	–	inactive	–	inactive	inactive	inactive	inactive	inactive
O=P(O)(O)OP(=O)(O)OP(=O)(O)O	–	inactive	inactive	inactive	inactive	inactive	inactive	inactive	–	inactive
C[N+](C)(C)CCOP(=O)(O)OP(=O)([O-])OC[C@H]1O[C@@H](n2ccc(N)nc2=O)[C@H](O)[C@@H]1O	–	inactive	inactive	inactive	inactive	inactive	inactive	inactive	–	inactive
C[C@@H]1O[C@@H](OC[C@H]2O[C@@H](Oc3c(-c4ccc(OCCO)c(OCCO)c4)oc4cc(OCCO)cc(O)c4c3=O)[C@H](O)[C@@H](O)[C@@H]2O)[C@H](O)[C@H](O)[C@H]1O	inactive	inactive	–	inactive	inactive	inactive	inactive	–	inactive	inactive
O=C(O)C[C@H](O)C[C@H](O)/C=C/c1c(C2CC2)nc2ccccc2c1-c1ccc(F)cc1	inactive	inactive	–	inactive	–	inactive	inactive	inactive	inactive	inactive

From PubChem BioAssay (Tox21)
